From publication PMC12670160, “A drug-repurposing screen of FDA- and EMA-approved drugs identifies two NF-κB inhibitors active against eumycetoma” (Journal of Antimicrobial Chemotherapy, 2025)
Counter-ions that a name gives are not always drawn. Like-named read-outs stand apart in the source and are kept apart here. In all, about 5,300 compounds went through this assay and about 130 (2.5%) showed an effect of 50% or more. This excerpt belongs to a sample that is enriched for strong results.

System: M. mycetomatis strain mm55
Details: primary screen, metabolic activity vs growth control, 96 h, 2 µM, inhibitor
[1] = Madurella mycetomatis metabolic activity at 2µM (%)

Row | SMILES | % viability [%] | % viability [1] [%]
1 | C#C[C@]1(O)CC[C@H]2[C@@H]3CCC4=CC(=NO)CC[C@@H]4[C@H]3CC[C@@]21CC (mixture of isomers) [ONC0000953, norgestimate metabolite norelgestromin] | 67.65 | –
2 | CC1(C)[C@@H]2C[C@@H](O)[C@@](C)(O)[C@H]1C2 [ONC0002949, 266trimethylbicyclo311heptane23diol] | 64.26 | –
3 | O=C(O)c1ccccn1 [ONC0003765, picolinicacid] | 105.8 | –
4 | CCS(=O)(=O)N1CCC[C@@H]2CN3CCc4cc(OC)ccc4[C@@H]3C[C@@H]21 [ONC0002617, rs79948] | 85.43 | –
5 | Cc1cc(O)c2c(c1)C(=O)c1cccc(O)c1C2=O [ONC0005265, chrysophanic acid chrysophanol] | 118.5 | –
6 | CC(C)C[C@H](NC(=O)CN(C)C(=O)[C@H](Cc1ccccc1)NC(=O)[C@H](Cc1ccccc1)NC(=O)[C@H](CCC(N)=O)NC(=O)[C@H](CCC(N)=O)NC(=O)[C@@H]1CCCN1C(=O)[C@H](CCCCN)NC(=O)[C@@H]1CCCN1C(=O)[C@@H](N)CCCNC(=N)N)C(=O)N[C@@H](CCS(C)(=O)=O)C(N)=O [ONC0003648, sar9meto211substance p] | 64.96 | –
7 | CN1C(=O)N[C@H](Cc2c[nH]c3c(Cl)cccc23)C1=O [ONC0000938, necrostatin 2] | 58.02 | –
8 | CC1(C)S[C@@H]2C(N3C(=O)[C@@H](c4ccccc4)NC3(C)C)C(=O)N2[C@H]1C(=O)O (stereo partly drawn) [ONC0000520, hetacillin potassium] | 62.89 | –
9 | CC[C@H](c1ccc(O)cc1)[C@@H](CC)c1ccc(O)cc1 [ONC0003849, hexestrol] | 49.29 | –
10 | CN1C/C=C/CCOc2cccc(c2)-c2ccnc(n2)Nc2cccc(c2)C1 [ONC0001026, sb1317] | 86.64 | –
11 | CCC(O)(CC(N)=O)c1ccccc1 (stereo not drawn) [ONC0003599, 3hydroxy3phenylpentanamide] | 105.2 | –
12 | COC1/C=C/OC2(C)Oc3c(C)c(O)c4c(O)c(c(/C=N/N=C/N5CCCCC5)c(O)c4c3C2=O)NC(=O)/C(C)=C\C=C\C(C)C(O)C(C)C(O)C(C)C(OC(C)=O)C1C (stereo not drawn) [ONC0003798, fce22250] | 33.52 | –
13 | O=C(Nc1cnccc1Cl)N1CCN(Cc2ccc3c(c2)OC(F)(F)O3)CC1 [ONC0001299, jnj42165279] | 60.28 | –
14 | CC(C)NCC(O)c1ccc(N)c(C#N)c1 (stereo not drawn) [ONC0003014, cimaterol] | 76.31 | –
15 | C[C@]12C=CC(=O)C=C1CCC1C2[C@@H](O)C[C@@]2(C)C1CC[C@]2(O)C(=O)CO (stereo partly drawn) [ONC0005351, prednisolone] | 112.6 | –
16 | Cn1c(Nc2ccc(C(F)(F)F)cc2)nc2cc(Oc3ccnc(-c4ncc(C(F)(F)F)[nH]4)c3)ccc21 [ONC0005005, raf265 chir265] | 41.37 | –
17 | N=C(N)c1cc2ccc(OC(=O)c3cccs3)cc2s1 [ONC0004238, bcx 1470 methanesulfonate] | 62.8 | –
18 | CN1CCC2=C(C1)C(c1ccccc1)c1ccccc12 (stereo not drawn) [ONC0001922, phenindamine] | 47.96 | –
19 | O=C1C2CC=CCC2C(=O)N1SC(Cl)(Cl)Cl (stereo not drawn) [ONC0003351, captan] | 76.61 | –

Row | SMILES | % viability [%] | % viability [1] [%]
20 | CC(=O)Nc1c(I)c(C(=O)O)c(I)c(N(C)C(C)=O)c1I [ONC0002767, metrizoic acid] | 98.58 | –
21 | Clc1ccc(COC(Cn2ccnc2)c2ccc(Cl)cc2Cl)c(Cl)c1 (stereo not drawn) [Miconazole nitrate] | 2.05 | –
22 | CCCCCCCCCCCCCCOC(=O)c1cccnc1 [ONC0003671, tetradecyl nicotinate] | 79.3 | –
23 | OC[C@H]1OC(O)C[C@@H](O)[C@@H]1O (mixture of isomers) [ONC0003476, 2deoxyglucose] | 78.39 | –
24 | CC(C)(C)c1ccc(C(=O)Nc2cn3cc(-n4ccnc4)ccc3n2)cc1 [ONC0000079, tcask10] | 88.09 | –
25 | CN(C)C/C=C/C(=O)Nc1ccc(C(=O)Nc2cccc(Nc3ncc(Cl)c(-c4c[nH]c5ccccc45)n3)c2)cc1 [ONC0002074, thz1] | 55.81 | –
26 | C=CC1=C(C)c2cc3[nH]c(cc4nc(cc5[nH]c(cc1n2)c(C)c5CCC(=O)O)C(CCC(=O)OC)=C4C)[C@@]1(C)C3=CC=C(C(=O)OC)[C@H]1C(=O)OC [ONC0001491, verteporfin] | 55.47 | –
27 | C[C@H](N)[C@H](O)c1cccc(O)c1 [ONC0003110, metaraminol bitartrate] | 76.38 | –
28 | NC(=O)C[C@H](N)C(=O)O [ONC0002130, lasparagine] | 76.47 | –
29 | CCN(CCCOc1ccc2c(Nc3cc(CC(=O)Nc4cccc(F)c4)n[nH]3)ncnc2c1)CCOP(=O)(O)O [ONC0002222, azd1152] | 73.5 | –
30 | CCCCC(F)(F)C(=O)CC[C@H]1[C@H](O)CC(=O)[C@@H]1CCCCCCC(=O)O [ONC0004918, lubiprostone] | 115.4 | –
31 | CC(C)NC(=O)COc1cccc(-c2nc(Nc3ccc4[nH]ncc4c3)c3ccccc3n2)c1 [ONC0001882, slx2119] | 46.69 | –
32 | O=C(O)CC(O)(CC(=O)O)C(=O)O.[Li].[Li].[Li] [ONC0004255, lithium citrate hydrate] | 60.67 | –
33 | c1ccc2c(Cc3c[nH]c4ccccc34)c[nH]c2c1 [ONC0003447, diindolylmethane] | 68.22 | –
34 | CC(C)NCC(O)c1ccc([N+](=O)[O-])cc1 (stereo not drawn) [ONC0002319, nifenalol] | 49.56 | –
35 | O=C1c2ccccc2-c2c(NCCc3ccccc3)c(=O)[nH]c3cccc1c23 [ONC0001816, brd7389] | 84.69 | –
36 | [2H]C([2H])([2H])C(=O)Nc1c(I)c(C(=O)O)c(I)c(C(=O)NC)c1I [ONC0002149, iothalamic acidd3] | 66.44 | –
37 | COc1ccc(-c2cnc3c(-c4cccc5ncccc45)cnn3c2)cc1 [ONC0002277, chr6494] | – | 84.04
38 | C[C@H](NC(=O)C(C)(C)Oc1ccc(C(F)(F)F)cn1)[C@@H](Cc1ccc(Cl)cc1)c1cccc(C#N)c1 [ONC0002066, taranabant] | 72.16 | –

Row | SMILES | % viability [%] | % viability [1] [%]
39 | CSCC[C@H](N)C(=O)O [ONC0005517, lmethionine] | – | 102.8
40 | c1cc(Nc2cc(C3CC3)[nH]n2)nc(Nc2ccc3[nH]cnc3c2)n1 [ONC0003009, apy29] | 67.52 | –
41 | CCCCCC(C)N (stereo not drawn) [ONC0003207, tuaminoheptane sulfate] | 110.6 | –
42 | CN1C(=O)C(Cc2c[nH]c3ccccc23)NC1=S (stereo not drawn) [ONC0003684, necrostatin1] | 40.84 | –
43 | O=C1c2ccccc2NC2=CCCCCN12 [ONC0003231, 78910tetrahydroazepino21bquinazolin126hone] | 99.72 | –
44 | Cc1ccc(NC(=O)c2ccc(CN3CCC(N(C)C)C3)c(C(F)(F)F)c2)cc1Nc1ncc(-c2cncnc2)cn1 (stereo not drawn) [ONC0004625, bafetinib inno406] | 85.25 | –
45 | CC[C@H](C)[C@@H]([C@@H](CC(=O)N1CCC[C@H]1[C@H](OC)[C@@H](C)C(=O)N[C@@H](Cc1ccccc1)c1nccs1)OC)N(C)C(=O)[C@@H](NC(=O)[C@H](C(C)C)N(C)C)C(C)C [ONC0003667, dolastin10] | 74.88 | –
46 | O=C(O)c1ccc[n+]([O-])c1 [ONC0005291, oxiniacic acid] | 104 | –
47 | C[C@@H](c1nc(-c2ccc(C#N)cc2)cs1)[C@](O)(Cn1cncn1)c1ccc(F)cc1F [Ravuconazole] | 0.9972 | –
48 | CC/C(=C(\c1ccc(O)cc1)c1ccc(OCCN(C)C)cc1)c1ccccc1 [ONC0002197, afimoxifene] | 79.17 | –
49 | CCCCCCCC/C=C/C(=O)O [ONC0003676, trans2undecenoic acid] | 70.7 | –
50 | O=S(=O)(NCCCCCCc1ccccc1)c1cccc2c(Cl)cccc12 [ONC0002705, sc9] | 87.04 | –
51 | CCCN1CCC[C@H](c2cccc(O)c2)C1 [ONC0002744, r33hydroxyphenylnpropylpiperidine hydrochloride] | 58.06 | –
52 | C=C(NNC(=S)NNC(=S)Nc1ccccc1Cl)c1ccccn1 [ONC0001982, n2chlorophenyl22e212pyridinylethylidenehydrazinocarbothioylhydrazinecarbothioamide] | 78.69 | –
53 | N#C/C(=C1/SCC(c2ccccc2Cl)S1)n1ccnc1 (stereo not drawn) [Lanoconazole] | 3.92 | –
54 | C=C1C(=O)O[C@@H]2[C@H]3O[C@]3(C)CC/C=C(\C)CC[C@@H]12 [ONC0002950, parthenolidealternatestereo] | 150.2 | –
55 | Clc1ccc(CCC(Cn2ccnc2)Sc2c(Cl)cccc2Cl)cc1 (stereo not drawn) [ONC0005620, butoconazole] | 76.6 | –
56 | Cc1ncc(C[n+]2csc(CCO[P@](=O)(O)OP(=O)(O)O)c2C)c(N)n1 [ONC0002796, thiamine pyrophosphate chloride] | 94.34 | –
57 | NC(Cc1ccc(O)cc1)C(=O)O (stereo not drawn) [ONC0003385, dltyrosine] | 63.01 | –
